Results published in ChEMBL document CHEMBL1961873, “Compounds: GSK PKIS; Assays: Nanosyn kinase panel” (2012).
Where “and” joins values, the source holds several entries; their conditions need not be identical. Equal values may be shown once.

Tests used:
[1] = target: Serine/threonine-protein kinase PAK 6 (Homo sapiens) (UniProt Q9NQU5); details: at 1 µM;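 note: values are mean percent inhibition of PAK6 kinase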
[2] = tested on: Tyrosine-protein kinase ABL1 (Homo sapiens), P00519 [E255K]; details: at 0.1 µM
[3] = tested on: Tyrosine-protein kinase ABL1 (Homo sapiens), P00519 [E255K]; details: at 1 µM
[4] = tested on: Tyrosine-protein kinase ABL1 (Homo sapiens), P00519 [H396P]; details: at 0.1 µM
[5] = tested on: Tyrosine-protein kinase ABL1 (Homo sapiens), P00519 [H396P]; details: at 1 µM
[6] = tested on: Tyrosine-protein kinase ABL1 (Homo sapiens), P00519 [M351T]; details: at 0.1 µM
[7] = tested on: Tyrosine-protein kinase ABL1 (Homo sapiens), P00519 [M351T]; details: at 1 µM
[8] = tested on: Tyrosine-protein kinase ABL1 (Homo sapiens), P00519 [Q252H]; details: at 0.1 µM
[9] = tested on: Tyrosine-protein kinase ABL1 (Homo sapiens), P00519 [Q252H]; details: at 1 µM
[10] = tested on: Tyrosine-protein kinase ABL1 (Homo sapiens), P00519 [T315I]; details: at 0.1 µM
[11] = tested on: Tyrosine-protein kinase ABL1 (Homo sapiens), P00519 [T315I]; details: at 1 µM
[12] = tested on: Tyrosine-protein kinase ABL1 (Homo sapiens), P00519 [Y253F]; details: at 0.1 µM
[13] = tested on: Tyrosine-protein kinase ABL1 (Homo sapiens), P00519 [Y253F]; details: at 1 µM
[14] = target: Tyrosine-protein kinase ABL1 (Homo sapiens) (UniProt P00519); details: at 0.1 µM
[15] = target: Tyrosine-protein kinase ABL1 (Homo sapiens) (UniProt P00519); details: at 1 µM
[16] = target: ALK tyrosine kinase receptor (Homo sapiens) (UniProt Q9UM73); details: at 0.1 µM
ALK tyrosine kinase receptor (Homo sapiens), sequence (Q9UM73 19-1620 limits assumed): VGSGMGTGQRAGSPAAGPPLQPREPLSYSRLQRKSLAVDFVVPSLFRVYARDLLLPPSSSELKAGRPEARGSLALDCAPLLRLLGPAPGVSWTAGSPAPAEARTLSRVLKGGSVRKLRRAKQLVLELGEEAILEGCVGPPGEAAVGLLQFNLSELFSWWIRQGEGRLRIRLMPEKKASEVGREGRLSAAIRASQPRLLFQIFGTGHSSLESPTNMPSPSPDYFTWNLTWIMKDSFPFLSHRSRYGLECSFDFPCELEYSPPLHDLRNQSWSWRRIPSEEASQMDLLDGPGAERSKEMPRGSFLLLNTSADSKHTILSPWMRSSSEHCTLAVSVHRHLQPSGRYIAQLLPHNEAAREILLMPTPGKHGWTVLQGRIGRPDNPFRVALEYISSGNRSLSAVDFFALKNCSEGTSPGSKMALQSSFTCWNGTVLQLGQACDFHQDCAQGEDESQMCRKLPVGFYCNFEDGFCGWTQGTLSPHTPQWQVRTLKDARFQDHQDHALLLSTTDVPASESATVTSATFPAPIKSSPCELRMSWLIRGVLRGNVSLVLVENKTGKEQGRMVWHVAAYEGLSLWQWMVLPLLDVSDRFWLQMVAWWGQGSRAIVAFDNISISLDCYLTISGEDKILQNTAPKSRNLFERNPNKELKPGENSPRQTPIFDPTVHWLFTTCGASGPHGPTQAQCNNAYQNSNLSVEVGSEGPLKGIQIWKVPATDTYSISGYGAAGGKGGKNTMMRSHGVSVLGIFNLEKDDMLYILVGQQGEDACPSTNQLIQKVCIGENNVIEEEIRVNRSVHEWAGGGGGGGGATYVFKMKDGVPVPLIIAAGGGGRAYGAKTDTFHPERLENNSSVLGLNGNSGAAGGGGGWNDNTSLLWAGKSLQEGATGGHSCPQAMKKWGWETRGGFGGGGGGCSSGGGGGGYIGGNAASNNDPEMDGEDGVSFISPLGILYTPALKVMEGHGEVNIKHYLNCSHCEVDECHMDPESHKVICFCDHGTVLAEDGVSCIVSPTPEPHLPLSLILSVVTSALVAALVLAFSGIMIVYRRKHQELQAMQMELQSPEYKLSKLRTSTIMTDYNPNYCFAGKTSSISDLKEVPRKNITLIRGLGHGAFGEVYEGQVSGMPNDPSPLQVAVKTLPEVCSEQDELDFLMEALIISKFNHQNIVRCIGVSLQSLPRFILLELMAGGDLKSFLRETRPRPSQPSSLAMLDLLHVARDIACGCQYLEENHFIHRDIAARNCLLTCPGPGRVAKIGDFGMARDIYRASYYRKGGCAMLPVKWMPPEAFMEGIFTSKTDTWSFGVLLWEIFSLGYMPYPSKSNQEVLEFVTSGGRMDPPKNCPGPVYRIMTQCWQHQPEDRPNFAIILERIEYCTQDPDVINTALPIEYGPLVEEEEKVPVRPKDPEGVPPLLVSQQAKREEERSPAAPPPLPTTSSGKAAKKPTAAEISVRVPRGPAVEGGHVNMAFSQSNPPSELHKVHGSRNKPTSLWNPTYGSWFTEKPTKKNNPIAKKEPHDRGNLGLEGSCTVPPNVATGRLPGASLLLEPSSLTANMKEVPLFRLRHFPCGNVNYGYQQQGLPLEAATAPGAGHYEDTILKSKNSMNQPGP

[17] = target: ALK tyrosine kinase receptor (Homo sapiens) (UniProt Q9UM73); details: at 1 µM
[18] = target: Tyrosine-protein kinase ABL2 (Homo sapiens) (UniProt P42684); details: at 0.1 µM
Tyrosine-protein kinase ABL2 (Homo sapiens), sequence (P42684 whole entry): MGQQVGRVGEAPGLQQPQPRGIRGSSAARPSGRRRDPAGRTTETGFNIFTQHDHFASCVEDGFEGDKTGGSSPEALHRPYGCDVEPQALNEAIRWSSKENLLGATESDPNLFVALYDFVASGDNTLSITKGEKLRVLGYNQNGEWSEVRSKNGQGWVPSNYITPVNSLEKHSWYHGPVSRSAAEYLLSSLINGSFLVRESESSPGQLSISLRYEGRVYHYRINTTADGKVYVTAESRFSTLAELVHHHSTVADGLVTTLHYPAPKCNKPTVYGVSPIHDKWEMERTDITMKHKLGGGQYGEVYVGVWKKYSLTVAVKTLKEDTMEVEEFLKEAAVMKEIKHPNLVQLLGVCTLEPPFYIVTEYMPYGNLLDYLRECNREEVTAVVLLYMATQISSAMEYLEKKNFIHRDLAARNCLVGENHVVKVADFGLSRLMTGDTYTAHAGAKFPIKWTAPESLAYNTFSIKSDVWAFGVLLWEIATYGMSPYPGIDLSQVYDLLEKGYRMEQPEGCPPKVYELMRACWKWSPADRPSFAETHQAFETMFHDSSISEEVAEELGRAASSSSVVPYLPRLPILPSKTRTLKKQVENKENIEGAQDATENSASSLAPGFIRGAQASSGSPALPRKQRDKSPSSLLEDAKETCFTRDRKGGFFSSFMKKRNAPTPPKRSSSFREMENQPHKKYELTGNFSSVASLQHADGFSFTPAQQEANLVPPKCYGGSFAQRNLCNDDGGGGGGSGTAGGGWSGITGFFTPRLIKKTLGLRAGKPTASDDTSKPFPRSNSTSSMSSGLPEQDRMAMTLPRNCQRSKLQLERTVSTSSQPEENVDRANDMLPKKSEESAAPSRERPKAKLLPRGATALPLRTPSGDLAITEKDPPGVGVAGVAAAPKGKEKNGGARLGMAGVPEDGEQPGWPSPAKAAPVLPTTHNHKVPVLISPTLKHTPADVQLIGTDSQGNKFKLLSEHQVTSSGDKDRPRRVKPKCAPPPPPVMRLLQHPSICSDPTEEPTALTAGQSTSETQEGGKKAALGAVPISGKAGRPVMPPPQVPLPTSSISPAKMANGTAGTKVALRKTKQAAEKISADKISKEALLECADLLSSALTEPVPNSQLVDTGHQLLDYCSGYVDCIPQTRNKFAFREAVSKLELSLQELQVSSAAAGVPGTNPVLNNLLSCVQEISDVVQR

[19] = target: Tyrosine-protein kinase ABL2 (Homo sapiens) (UniProt P42684); details: at 1 µM
[20] = target: Tyrosine-protein kinase receptor UFO (Homo sapiens) (UniProt P30530); details: at 0.1 µM;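 note: values are mean percent inhibition of AXL from the GSK PKIS screen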
Tyrosine-protein kinase receptor UFO (Homo sapiens), sequence (P30530 whole entry): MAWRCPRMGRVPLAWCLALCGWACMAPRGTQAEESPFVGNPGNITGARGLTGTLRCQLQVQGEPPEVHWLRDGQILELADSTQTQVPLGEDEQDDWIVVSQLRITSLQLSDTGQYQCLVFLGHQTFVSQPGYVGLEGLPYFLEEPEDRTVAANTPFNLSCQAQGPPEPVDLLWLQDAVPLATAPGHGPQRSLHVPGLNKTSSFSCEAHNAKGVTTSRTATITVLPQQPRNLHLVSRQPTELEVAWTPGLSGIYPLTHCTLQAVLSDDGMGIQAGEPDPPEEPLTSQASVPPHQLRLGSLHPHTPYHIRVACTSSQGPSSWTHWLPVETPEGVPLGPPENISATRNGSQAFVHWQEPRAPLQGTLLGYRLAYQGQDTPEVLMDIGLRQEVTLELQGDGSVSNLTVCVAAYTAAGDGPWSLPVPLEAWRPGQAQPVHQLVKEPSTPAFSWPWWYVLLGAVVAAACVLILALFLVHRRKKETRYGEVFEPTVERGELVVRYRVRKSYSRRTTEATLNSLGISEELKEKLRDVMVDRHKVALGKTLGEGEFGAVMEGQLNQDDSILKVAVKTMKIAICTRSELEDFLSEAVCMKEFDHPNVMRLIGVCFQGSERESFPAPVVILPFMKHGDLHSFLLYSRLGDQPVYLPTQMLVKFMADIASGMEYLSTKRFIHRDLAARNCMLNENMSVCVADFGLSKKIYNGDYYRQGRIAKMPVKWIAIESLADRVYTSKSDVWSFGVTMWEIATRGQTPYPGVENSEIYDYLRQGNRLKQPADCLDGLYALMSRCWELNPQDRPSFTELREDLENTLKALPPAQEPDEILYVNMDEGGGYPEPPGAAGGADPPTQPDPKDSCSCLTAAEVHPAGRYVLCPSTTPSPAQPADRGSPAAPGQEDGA

Serine/threonine-protein kinase PAK 6 (Homo sapiens), sequence (Q9NQU5 whole entry, looked up): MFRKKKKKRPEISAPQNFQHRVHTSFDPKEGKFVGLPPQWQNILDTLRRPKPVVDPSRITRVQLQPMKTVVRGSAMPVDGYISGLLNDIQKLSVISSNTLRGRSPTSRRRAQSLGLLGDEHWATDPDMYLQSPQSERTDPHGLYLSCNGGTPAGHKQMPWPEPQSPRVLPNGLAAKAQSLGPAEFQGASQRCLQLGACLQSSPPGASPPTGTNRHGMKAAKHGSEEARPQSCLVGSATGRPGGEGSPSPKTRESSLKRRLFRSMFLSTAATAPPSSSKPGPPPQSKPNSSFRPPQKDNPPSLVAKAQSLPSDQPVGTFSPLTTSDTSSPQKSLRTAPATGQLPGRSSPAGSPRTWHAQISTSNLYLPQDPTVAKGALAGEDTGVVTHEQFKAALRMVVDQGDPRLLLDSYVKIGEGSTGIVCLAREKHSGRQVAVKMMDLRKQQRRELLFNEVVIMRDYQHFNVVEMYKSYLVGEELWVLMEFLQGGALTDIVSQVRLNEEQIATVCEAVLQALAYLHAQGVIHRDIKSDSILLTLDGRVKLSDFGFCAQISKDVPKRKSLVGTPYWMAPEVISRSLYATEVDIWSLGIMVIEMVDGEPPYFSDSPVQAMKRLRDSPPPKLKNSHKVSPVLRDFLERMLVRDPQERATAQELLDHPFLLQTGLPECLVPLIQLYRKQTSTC

With `CCOc1ccc2c(-c3ccnc(Nc4cc(OC)cc(C(F)(F)F)c4)n3)cnn2n1` the inhibition [1] was 3.48%, the inhibition [2] was 0.14% and the inhibition [3] was 4.02%. For the same compound, the inhibition [4] was 0.25%, the inhibition [5] was 6.23% and the inhibition [6] was 2.11%. It also gave an inhibition [7] of 7.2%, an inhibition [8] of 1.15% and an inhibition [9] of 6.33%. The inhibition [10] was 0.17%, the inhibition [11] was 3.15% and the inhibition [12] was 2.66%. It also gave an inhibition [13] of 7.81%, an inhibition [14] of 5.8% and an inhibition [15] of 11.5%. It also gave an inhibition [16] of -0.08%, an inhibition [17] of 1.27% and an inhibition [18] of 6.07%. For the same compound, the inhibition [19] was 9.53% and the inhibition [20] was 0.45%.

`CN1CCN(Cc2ccc(-c3cc4ncnc(Nc5ccc(OCc6cccc(F)c6)c(Cl)c5)c4s3)o2)CC1` was tested, and the inhibition [1] was -4.15% and 3.43%, the inhibition [2] was 2.21% and 2.71% and the inhibition [3] was 7.15% and 8.4%. The inhibition [4] was 4.73% and 6.21%, the inhibition [5] was 14.3% and 18% and the inhibition [6] was 1.3% and 4.75%. The inhibition [7] was 14.7% and 17.9%, the inhibition [8] was 4.48% and 6.29% and the inhibition [9] was 16.1% and 20.9%. For the same compound, the inhibition [10] was 3.33% and 5.07%, the inhibition [11] was 16.3% and 19.7% and the inhibition [12] was 4.69% and 4.76%. For the same compound, the inhibition [13] was 12.2% and 15.9%, the inhibition [14] was 3.24% and 4% and the inhibition [15] was 9.31% and 11%. For the same compound, the inhibition [16] was 2.64% and 4.3%, the inhibition [17] was 8.37% and 11.1% and the inhibition [18] was 3.03% and 4.53%. For the same compound, the inhibition [19] was 5.38% and 10.7% and the inhibition [20] was -3.61% and -5.96%.

In the case of `CC1(C)CC(n2cnc(-c3ccc(F)cc3)c2-c2ccnc(N)n2)CC(C)(C)N1`, the inhibition [1] is reported as -4.18%, the inhibition [2] is reported as 1.94% and the inhibition [3] is reported as 2.09%. For the same compound, the inhibition [4] was 0.18%, the inhibition [5] was 0.59% and the inhibition [6] was 2.43%. The inhibition [7] was 0.27%, the inhibition [8] was 0.65% and the inhibition [9] was 0.31%. The inhibition [10] was 1.92%, the inhibition [11] was 4.98% and the inhibition [12] was 8%. For the same compound, the inhibition [13] was 5.3%, the inhibition [14] was -0.56% and the inhibition [15] was 4.28%. For the same compound, the inhibition [16] was -0.41%, the inhibition [17] was 1.55% and the inhibition [18] was -1.89%. It also gave an inhibition [19] of 1.01% and an inhibition [20] of -0.07%.

`CC(C)c1ccc(-c2cc(-c3c[nH]nc3-c3ccccn3)ccn2)cc1` gave an inhibition [1] of -0.86%, an inhibition [2] of 2.44% and an inhibition [3] of 17.2%. It also gave an inhibition [4] of 7.55%, an inhibition [5] of 40.1% and an inhibition [6] of 5.28%. For the same compound, the inhibition [7] was 38.5%, the inhibition [8] was 3.86% and the inhibition [9] was 21.4%. The inhibition [10] was 1.9%, the inhibition [11] was 0.44% and the inhibition [12] was 1.59%. The inhibition [13] was 22.1%, the inhibition [14] was 7.53% and the inhibition [15] was 45.5%. The inhibition [16] was 1.28%, the inhibition [17] was 3.08% and the inhibition [18] was 8.41%. It also gave an inhibition [19] of 16.6% and an inhibition [20] of -1.3%.

For `CS(=O)(=O)Nc1ccc(-c2cc(-c3ccccc3)cc(C(N)=O)c2N)cc1`, the inhibition [1] was -8.25%, the inhibition [2] was 1.39% and the inhibition [3] was 2.13%. For the same compound, the inhibition [4] was 1.72%, the inhibition [5] was 3.82% and the inhibition [6] was 0.69%. The inhibition [7] was 2.62%, the inhibition [8] was 2.8% and the inhibition [9] was 3.07%. It also gave an inhibition [10] of 0.02%, an inhibition [11] of 0.72% and an inhibition [12] of 1.53%. The inhibition [13] was 2.93%, the inhibition [14] was 3.02% and the inhibition [15] was 7.08%. It also gave an inhibition [16] of 0.29%, an inhibition [17] of 2.13% and an inhibition [18] of 2.05%. For the same compound, the inhibition [19] was 7.11% and the inhibition [20] was -4.02%.

In the case of `O=C1Nc2ccccc2/C1=C1\CCc2cc(O)ccc21`, the inhibition [1] is reported as -3.1%, the inhibition [2] is reported as 1.09% and the inhibition [3] is reported as 9.2%. It also gave an inhibition [4] of 5.59%, an inhibition [5] of 15% and an inhibition [6] of 4.89%. The inhibition [7] was 15.4%, the inhibition [8] was 5.53% and the inhibition [9] was 12.8%. It also gave an inhibition [10] of 4.27%, an inhibition [11] of 16.2% and an inhibition [12] of 5%. For the same compound, the inhibition [13] was 15.6%, the inhibition [14] was 3.68% and the inhibition [15] was 15%. It also gave an inhibition [16] of 5.54%, an inhibition [17] of 25.4% and an inhibition [18] of 2.63%. It also gave an inhibition [19] of 9.37% and an inhibition [20] of -8.77%.

`Fc1ccc(Nc2nccc(-c3c(-c4ccc(C(F)(F)F)cc4)nn4ncccc34)n2)cc1F` gave an inhibition [1] of 1.02%, an inhibition [2] of 0.93% and an inhibition [3] of 3.19%. For the same compound, the inhibition [4] was 3.64%, the inhibition [5] was 1.04% and the inhibition [6] was 2.73%. For the same compound, the inhibition [7] was 2.45%, the inhibition [8] was 3.28% and the inhibition [9] was -0.3%. It also gave an inhibition [10] of 3.85%, an inhibition [11] of 0.93% and an inhibition [12] of 3.58%. For the same compound, the inhibition [13] was 2.19%, the inhibition [14] was 5.29% and the inhibition [15] was 5.12%. For the same compound, the inhibition [16] was 3.18%, the inhibition [17] was 6.53% and the inhibition [18] was 3.43%. For the same compound, the inhibition [19] was 4.03% and the inhibition [20] was -5.49%.

Compound `CC1=C(C(=O)Nc2ccc3[nH]ncc3c2)C(c2ccc(F)cc2)N=C(c2ccc(C(F)(F)F)nc2)N1` (stereo not given) has an inhibition [1] of 1.5%, an inhibition [2] of 2.72% and an inhibition [3] of 3.5%. The inhibition [4] was 2.21%, the inhibition [5] was 1.95% and the inhibition [6] was 1.43%. For the same compound, the inhibition [7] was 3.71%, the inhibition [8] was 1.86% and the inhibition [9] was 3.9%. The inhibition [10] was 1.97%, the inhibition [11] was 2.27% and the inhibition [12] was 3.86%. It also gave an inhibition [13] of 2.79%, an inhibition [14] of 3.97% and an inhibition [15] of 10.4%. It also gave an inhibition [16] of 4.23%, an inhibition [17] of 4.29% and an inhibition [18] of 3.72%. It also gave an inhibition [19] of 8.41% and an inhibition [20] of -1.91%.

Compound `CCCNc1cccc(-n2ncc3c(N/N=C/c4ccncc4)ncnc32)c1` has an inhibition [1] of 2.09%, an inhibition [2] of 27.1% and an inhibition [3] of 77.2%. The inhibition [4] was 37.5%, the inhibition [5] was 86% and the inhibition [6] was 36.8%. For the same compound, the inhibition [7] was 85.8%, the inhibition [8] was 35.7% and the inhibition [9] was 83.8%. It also gave an inhibition [10] of 37.5%, an inhibition [11] of 85.8% and an inhibition [12] of 42.4%. The inhibition [13] was 86.2%, the inhibition [14] was 24.3% and the inhibition [15] was 75.3%. It also gave an inhibition [16] of 0.42%, an inhibition [17] of 3.35% and an inhibition [18] of 11.6%. The inhibition [19] was 61.9% and the inhibition [20] was 2.01%.

Compound `COc1cccc(-n2ncc3c(N/N=C/c4ccc(C(=O)NCCN(C)C)cc4)ncnc32)c1` has an inhibition [1] of 12.9%, an inhibition [2] of 92.1% and an inhibition [3] of 94.7%. It also gave an inhibition [4] of 93.9%, an inhibition [5] of 95% and an inhibition [6] of 92.3%. The inhibition [7] was 95.5%, the inhibition [8] was 94.2% and the inhibition [9] was 95.4%. The inhibition [10] was 84.6%, the inhibition [11] was 95% and the inhibition [12] was 93.3%. For the same compound, the inhibition [13] was 94.5%, the inhibition [14] was 81.7% and the inhibition [15] was 83.1%. The inhibition [16] was 3.26%, the inhibition [17] was 8.56% and the inhibition [18] was 73.3%. It also gave an inhibition [19] of 82% and an inhibition [20] of 3.3%.

For `COc1ccc2ncn(-c3cc(O[C@H](C)c4ccccc4C(F)(F)F)c(C(N)=O)s3)c2c1`, the inhibition [1] was -8.65%, the inhibition [2] was -0.4% and the inhibition [3] was -1.92%. For the same compound, the inhibition [4] was -0.02%, the inhibition [5] was 2.03% and the inhibition [6] was 0.8%. It also gave an inhibition [7] of 1.91%, an inhibition [8] of -0.3% and an inhibition [9] of 2.05%. It also gave an inhibition [10] of 0.03%, an inhibition [11] of 0.84% and an inhibition [12] of -1.93%. For the same compound, the inhibition [13] was -0.53%, the inhibition [14] was 0.27% and the inhibition [15] was 9.42%. It also gave an inhibition [16] of -0.81%, an inhibition [17] of 2.16% and an inhibition [18] of 4.37%. For the same compound, the inhibition [19] was 2.94% and the inhibition [20] was 0.07%.

`NC(=O)c1ccc2c(-c3ccnc(NCCCO)n3)c(-c3ccc(F)cc3)nn2c1` showed an inhibition [1] of -5.05%, an inhibition [2] of 4.7% and an inhibition [3] of 7.28%. For the same compound, the inhibition [4] was 6.27%, the inhibition [5] was 8.34% and the inhibition [6] was 3.9%. The inhibition [7] was 10.1%, the inhibition [8] was 5.67% and the inhibition [9] was 10.2%. The inhibition [10] was 2.91%, the inhibition [11] was 6.37% and the inhibition [12] was 7.28%. It also gave an inhibition [13] of 8.72%, an inhibition [14] of 4.37% and an inhibition [15] of 13.2%. It also gave an inhibition [16] of 3.18%, an inhibition [17] of 7.82% and an inhibition [18] of 4.85%. The inhibition [19] was 10.1% and the inhibition [20] was -6.77%.
